Measurements from PMC7862700, “An all-to-all approach to the identification of sequence-specific readers for epigenetic DNA modifications on cytosine”.

What was measured:
Assay in all cases: DAPPL (digital affinity profiling via proximity ligation, sequencing); 10 mM Tris-HCl pH 7.5, 50 mM NaCl, 1 mM DTT, 4% glycerol, room temperature, 30 min; GST-TFs on glutathione beads, 16-mer random dsDNA library, 0.1% formaldehyde crosslink after washing; high values mean tight binding
Details in all cases: protein: recombinant; tags: N-terminal GST; dsDNA, one strand shown
[1] = target: T1, FLI1 (Homo sapiens, UniProt Q01543 1-452)
T1 sequence: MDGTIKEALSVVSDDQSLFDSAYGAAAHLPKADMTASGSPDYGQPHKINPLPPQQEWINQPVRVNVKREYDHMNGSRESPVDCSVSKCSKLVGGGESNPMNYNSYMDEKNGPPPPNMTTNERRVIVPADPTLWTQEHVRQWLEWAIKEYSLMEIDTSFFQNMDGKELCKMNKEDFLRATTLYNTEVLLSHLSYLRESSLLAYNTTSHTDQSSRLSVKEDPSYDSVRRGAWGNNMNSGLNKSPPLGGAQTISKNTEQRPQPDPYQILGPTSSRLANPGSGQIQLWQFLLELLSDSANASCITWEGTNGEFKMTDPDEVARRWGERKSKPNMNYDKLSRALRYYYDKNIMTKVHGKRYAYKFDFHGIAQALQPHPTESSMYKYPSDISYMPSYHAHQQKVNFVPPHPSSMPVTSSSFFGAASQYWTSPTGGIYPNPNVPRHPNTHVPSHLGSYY
In short: (§1)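 After expression in yeast as GST fusions, human transcription factors were bound to glutathione beads, DNA-barcoded and mixed with a tag-only sample. The pools were incubated with 200 nmole of a 16-mer random double-stranded DNA library in Tris/NaCl/DTT/glycerol buffer (30 min, room temperature), washed and crosslinked with 0.1% formaldehyde. Proximity ligation with BsaI/T4 ligase ran for 1 h at 37 °C, before PCR amplification and sequencing on an Illumina NextSeq500. Binding signal is a hexamer's read frequency for a factor divided by its frequency for the tag-only sample.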

[2] = target: T2, ELK1 (Homo sapiens, UniProt P19419 1-428)
T2 sequence: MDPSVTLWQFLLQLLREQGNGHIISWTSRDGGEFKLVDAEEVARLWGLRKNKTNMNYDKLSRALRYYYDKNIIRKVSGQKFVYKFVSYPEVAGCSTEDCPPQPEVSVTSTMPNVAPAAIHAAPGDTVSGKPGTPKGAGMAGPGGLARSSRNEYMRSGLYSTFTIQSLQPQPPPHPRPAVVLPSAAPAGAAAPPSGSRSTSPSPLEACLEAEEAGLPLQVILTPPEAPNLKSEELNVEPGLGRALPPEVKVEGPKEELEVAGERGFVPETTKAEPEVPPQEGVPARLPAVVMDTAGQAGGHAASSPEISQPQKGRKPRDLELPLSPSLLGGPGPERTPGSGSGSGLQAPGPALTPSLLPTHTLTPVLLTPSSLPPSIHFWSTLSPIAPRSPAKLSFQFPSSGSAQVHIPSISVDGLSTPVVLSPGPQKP
In short: as §1

[3] = target: T3, GABPA (Homo sapiens, UniProt Q06546 1-454)
T3 sequence: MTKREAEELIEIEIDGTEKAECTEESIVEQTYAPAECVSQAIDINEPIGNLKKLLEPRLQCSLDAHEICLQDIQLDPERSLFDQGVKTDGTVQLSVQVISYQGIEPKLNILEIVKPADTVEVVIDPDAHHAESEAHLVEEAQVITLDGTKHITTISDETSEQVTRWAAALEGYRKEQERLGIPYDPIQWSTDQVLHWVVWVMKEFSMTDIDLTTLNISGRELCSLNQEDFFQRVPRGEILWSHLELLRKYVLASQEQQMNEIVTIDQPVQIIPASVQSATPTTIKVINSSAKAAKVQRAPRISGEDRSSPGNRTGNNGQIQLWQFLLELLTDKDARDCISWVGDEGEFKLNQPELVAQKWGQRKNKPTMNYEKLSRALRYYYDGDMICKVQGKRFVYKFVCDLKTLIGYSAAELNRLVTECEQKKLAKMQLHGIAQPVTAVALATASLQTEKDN
In short: as §1

[4] = target: T4, ERG (Homo sapiens, UniProt P11308 1-479)
T4 sequence: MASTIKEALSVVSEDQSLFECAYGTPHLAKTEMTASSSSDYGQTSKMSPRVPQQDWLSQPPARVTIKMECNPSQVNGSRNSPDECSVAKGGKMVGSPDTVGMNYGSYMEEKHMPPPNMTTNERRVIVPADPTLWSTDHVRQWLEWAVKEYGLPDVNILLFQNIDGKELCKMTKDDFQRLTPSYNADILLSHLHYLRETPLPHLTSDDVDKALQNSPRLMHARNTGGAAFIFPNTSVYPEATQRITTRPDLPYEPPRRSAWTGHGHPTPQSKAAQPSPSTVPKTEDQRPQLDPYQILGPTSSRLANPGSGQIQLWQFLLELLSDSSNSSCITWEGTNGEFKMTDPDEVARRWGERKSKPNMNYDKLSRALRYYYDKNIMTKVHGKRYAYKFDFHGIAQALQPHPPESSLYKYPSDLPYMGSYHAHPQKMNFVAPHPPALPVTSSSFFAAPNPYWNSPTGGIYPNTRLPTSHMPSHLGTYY
In short: as §1

[5] = target: ELF1 (Homo sapiens, UniProt P32519 1-619)
In short: as §1

[6] = target: T5, EHF (Homo sapiens, UniProt Q9NZC4 1-300)
T5 sequence: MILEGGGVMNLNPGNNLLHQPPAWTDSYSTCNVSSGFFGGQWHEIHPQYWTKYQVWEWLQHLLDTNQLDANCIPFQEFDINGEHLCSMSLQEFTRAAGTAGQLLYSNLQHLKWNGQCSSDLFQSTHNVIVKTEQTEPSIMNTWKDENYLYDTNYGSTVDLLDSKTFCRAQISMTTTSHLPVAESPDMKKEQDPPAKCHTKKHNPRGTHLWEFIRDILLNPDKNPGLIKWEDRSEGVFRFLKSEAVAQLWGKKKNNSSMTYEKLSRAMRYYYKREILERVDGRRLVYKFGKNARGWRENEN
In short: as §1

[7] = target: SPI1 (Homo sapiens, UniProt P17947 1-270)
In short: as §1

[8] = target: SPIB (Homo sapiens, UniProt Q01892 1-262)
In short: as §1

[9] = target: T6, ELK3 (Homo sapiens, UniProt P41970 1-407)
T6 sequence: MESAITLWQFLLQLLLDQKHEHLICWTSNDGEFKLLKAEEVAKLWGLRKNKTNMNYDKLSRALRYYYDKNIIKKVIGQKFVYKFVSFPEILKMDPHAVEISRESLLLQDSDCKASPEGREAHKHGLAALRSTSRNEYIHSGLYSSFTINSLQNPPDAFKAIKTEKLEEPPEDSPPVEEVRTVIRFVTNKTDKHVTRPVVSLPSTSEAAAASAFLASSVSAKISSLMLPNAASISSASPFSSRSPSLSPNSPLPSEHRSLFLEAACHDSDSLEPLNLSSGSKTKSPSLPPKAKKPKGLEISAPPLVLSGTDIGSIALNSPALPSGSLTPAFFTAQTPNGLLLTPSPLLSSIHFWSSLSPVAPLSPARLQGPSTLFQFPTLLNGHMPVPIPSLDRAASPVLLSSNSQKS
In short: as §1

[10] = target: T7, FEV (Homo sapiens, UniProt Q99581 1-238)
T7 sequence: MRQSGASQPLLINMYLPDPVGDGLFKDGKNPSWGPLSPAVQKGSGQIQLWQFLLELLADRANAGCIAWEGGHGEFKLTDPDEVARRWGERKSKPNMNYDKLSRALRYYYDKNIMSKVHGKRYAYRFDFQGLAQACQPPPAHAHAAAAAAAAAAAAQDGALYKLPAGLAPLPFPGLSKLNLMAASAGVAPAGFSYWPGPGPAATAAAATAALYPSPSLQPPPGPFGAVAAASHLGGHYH
In short: as §1

Chain of SPIB (Q01892 whole entry): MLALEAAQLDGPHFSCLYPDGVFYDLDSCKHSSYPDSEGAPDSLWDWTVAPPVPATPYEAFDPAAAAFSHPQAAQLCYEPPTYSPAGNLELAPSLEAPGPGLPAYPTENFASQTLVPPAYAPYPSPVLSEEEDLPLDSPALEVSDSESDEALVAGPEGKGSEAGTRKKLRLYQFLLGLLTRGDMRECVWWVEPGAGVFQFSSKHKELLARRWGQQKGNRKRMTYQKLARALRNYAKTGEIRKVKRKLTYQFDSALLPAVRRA
Chain of ELF1 (P32519 whole entry): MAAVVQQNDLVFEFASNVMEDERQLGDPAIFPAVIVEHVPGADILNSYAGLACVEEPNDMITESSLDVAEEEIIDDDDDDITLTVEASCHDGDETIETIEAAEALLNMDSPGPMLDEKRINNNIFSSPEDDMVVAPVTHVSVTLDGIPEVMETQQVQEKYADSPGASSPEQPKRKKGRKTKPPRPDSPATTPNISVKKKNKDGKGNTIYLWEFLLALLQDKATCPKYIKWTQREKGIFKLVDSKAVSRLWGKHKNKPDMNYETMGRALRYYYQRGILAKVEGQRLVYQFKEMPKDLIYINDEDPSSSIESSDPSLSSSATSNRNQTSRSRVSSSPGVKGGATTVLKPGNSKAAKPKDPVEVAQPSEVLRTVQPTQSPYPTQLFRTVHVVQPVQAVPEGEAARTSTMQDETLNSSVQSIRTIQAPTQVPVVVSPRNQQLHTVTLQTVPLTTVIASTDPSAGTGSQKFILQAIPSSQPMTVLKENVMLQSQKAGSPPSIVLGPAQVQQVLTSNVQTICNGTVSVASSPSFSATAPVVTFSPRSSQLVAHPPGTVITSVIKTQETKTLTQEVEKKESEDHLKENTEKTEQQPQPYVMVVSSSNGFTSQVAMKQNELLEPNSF

## AAACCG
[1]
  binding signal: 1.05 fold enrichment (6-mer frequency, TF over GST control)
[2]
  binding signal: 1.05 fold enrichment (6-mer frequency, TF over GST control)
[3]
  binding signal: 1.07 fold enrichment (6-mer frequency, TF over GST control)
[4]
  binding signal: 1.13 fold enrichment (6-mer frequency, TF over GST control)
[5]
  binding signal: 1.12 fold enrichment (6-mer frequency, TF over GST control)
[6]
  binding signal: 1.08 fold enrichment (6-mer frequency, TF over GST control)
[7]
  binding signal: 1.25 fold enrichment (6-mer frequency, TF over GST control)
[8]
  binding signal: 1.05 fold enrichment (6-mer frequency, TF over GST control)
[9]
  binding signal: 1.09 fold enrichment (6-mer frequency, TF over GST control)
[10]
  binding signal: 1.33 fold enrichment (6-mer frequency, TF over GST control)
